The values that follow come from PubChem BioAssay (NCATS).

Assay [1] addresses Lysosomal acid glucosylceramidase (Homo sapiens) (UniProt P04062). Nature of the assay: Glucocerebrosidase-p2 (AID 348; in the data active = potency below about 10 µM; note: potency is the fitted concentration of half-maximal effect). The settings on record: purified GBA, blue fluorogenic substrate, 40 min. In short, it runs like this: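 Compounds titrated from 0.6 nM upwards against 0.2 nM enzyme in pH 5.9 citric acid/KH2PO4, taurocholate, tween-20; blue fluorogenic substrate 80 uM, 40 min room temperature, stopped and read Ex 365/Em 440 for AC50.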

Assay [2] in a line: AP1 Signaling Pathway (AID 357; active = well fitted curve in either direction with a large enough effect, not every such curve was filed as active;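 note: ME-180 reporter cells stimulated with EGF at its EC50 level; % is set by controls: 0 for no effect and ±100 for the full control effect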). The settings on record: ME-180 AP-1-bla reporter, EGF-induced, beta-lactamase ratio, 5 h; at 7.69 µM (top of the series) unless noted. In a few lines:
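A ratiometric CCF4 readout (405 nm excitation; 460 and 530 nm emission) quantified AP-1-driven beta-lactamase in ME-180 cells after 5 h with compound and EC50 EGF; AC50 values were derived for activators and inhibitors.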

In assay [3] the target is Cytochrome P450 1A2 (Homo sapiens) (UniProt P05177). Description: p450-cyp1a2 (AID 410; calls by dose curve; note: potency is the fitted concentration of half-maximal effect). The settings on record: recombinant CYP1A2, luciferin-ME demethylation, luminescence; series mostly up to 57 µM. In short, it runs like this:
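Luminescent readout of luciferin formed from Luciferin-ME by human CYP1A2; data normalized against complete inhibition by 57 uM furafylline. Enzyme 20nM, substrate 100uM at Km, 100mM KPO4 buffer, 60 min reaction at room temperature.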

The nature of assay [4]: NFAT Signaling Pathway (AID 444; active = well fitted curve in either direction with a large enough effect, not every such curve was filed as active;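 note: carbachol stimulus at about its EC50 of 1 µM final; % is set by controls: 0 for no effect and ±100 for the full control effect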). The settings on record: Jurkat NFAT-bla M1, carbachol, beta-lactamase ratio, 5 h; at 7.69 µM (top of the series) unless noted. In a few lines:
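Read-out: CCF4 FRET ratio (460 nm/530 nm) after 1 h RT dye loading, used for %activity and AC50 from titration series. Cells: Jurkat NFAT-β-lactamase/M1 line, treated with compound plus 1 uM carbachol for 5 h, 37 °C.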

Assay [5] can be described thus: Stat Signaling Pathway (AID 446; active = well fitted curve in either direction with a large enough effect, not every such curve was filed as active;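 note: ME-180 cervical cancer cells given 40 pM IL-6 alongside compound; SIE-controlled beta-lactamase reporter measured as 460/530 nm FRET emission ratio; % is set by controls: 0 for no effect and ±100 for the full control effect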). The settings on record: ME-180 SIE beta-lactamase reporter, IL-6 stimulated, 5 h; at 7.69 µM (top of the series) unless noted. In short, it runs like this: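 IL-6/STAT signaling read in ME-180 cells via an SIE beta-lactamase reporter. Stimulus was 40 pM IL-6 (its AC50) for 5 hrs, so both activation and inhibition register.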
The target in assay [6] is Glucocorticoid receptor (Homo sapiens) (UniProt P04150). Nature of the assay: GR-GFP Redistribution (AID 450;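 active = compounds whose dose series gives a full or clear partial fitted curve of increased nuclear translocation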; note: potency is the fitted concentration of half-maximal effect). The settings on record: U2OS GR-GFP nuclear translocation, laser cytometry, 2 h.
Sequence of Glucocorticoid receptor (Homo sapiens) (P04150 whole entry, looked up): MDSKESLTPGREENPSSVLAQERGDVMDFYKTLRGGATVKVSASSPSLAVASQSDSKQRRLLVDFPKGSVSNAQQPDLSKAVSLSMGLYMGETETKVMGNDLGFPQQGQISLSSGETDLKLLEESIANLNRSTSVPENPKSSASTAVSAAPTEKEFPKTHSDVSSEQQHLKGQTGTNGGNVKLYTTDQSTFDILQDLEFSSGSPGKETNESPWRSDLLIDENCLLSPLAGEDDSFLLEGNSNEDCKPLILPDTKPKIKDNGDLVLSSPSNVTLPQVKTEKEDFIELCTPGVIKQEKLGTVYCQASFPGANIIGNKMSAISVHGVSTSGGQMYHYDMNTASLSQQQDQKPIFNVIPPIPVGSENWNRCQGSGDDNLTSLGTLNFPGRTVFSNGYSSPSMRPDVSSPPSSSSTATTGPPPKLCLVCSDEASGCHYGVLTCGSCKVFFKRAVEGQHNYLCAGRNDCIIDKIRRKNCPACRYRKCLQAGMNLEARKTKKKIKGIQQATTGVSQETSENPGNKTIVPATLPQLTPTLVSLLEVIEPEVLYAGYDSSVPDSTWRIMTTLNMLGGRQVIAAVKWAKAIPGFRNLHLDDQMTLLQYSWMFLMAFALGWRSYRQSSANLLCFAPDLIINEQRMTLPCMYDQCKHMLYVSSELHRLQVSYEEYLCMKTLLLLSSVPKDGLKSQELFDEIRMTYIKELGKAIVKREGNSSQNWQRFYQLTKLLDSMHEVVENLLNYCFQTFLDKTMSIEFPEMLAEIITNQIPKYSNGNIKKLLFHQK
The target is the same in assay [7]. Nature of the assay: GR-EFC Redistribution (AID 451; calls by dose curve; note: potency is the fitted concentration of half-maximal effect). The settings on record: CHO-K1 GR-EFC translocation, beta-gal luminescence, 2 h. In a few lines:
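Translocation of GR-ED fusion to nuclear EA restores b-gal, read by luminescence after 1 h room-temperature detection. Engineered CHO-K1 biosensor cells, 1,000/well, exposed 2 h at 37 C to titrations up to 46 uM final.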

The target of assay [8] is Mitogen-activated protein kinase 10 (Mus musculus) (UniProt Q61831). Description: JNK3 AlphaScreen Assay (AID 530; active = well fitted curve in either direction with a large enough effect, not every such curve was filed as active;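 note: kinase came from lysate of stimulated human HepG2 cells; signal reports phosphorylation of biotinylated GST-cJun 1-79 at Ser73 with 10 µM ATP; % is set by controls: 0 for no effect and ±100 for the full control effect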). The settings on record: JNK3 lysate, c-Jun phosphorylation; series mostly up to 57.1 µM. In short, it runs like this:
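Compound titrations were preincubated 15 minutes at room temperature with substrate, antibody and pre-activated JNK3-containing HepG2 lysate. Reactions were started with 10 uM ATP and stopped with EDTA-containing bead buffer for AlphaScreen detection.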

In assay [9] the target is Cytochrome P450 3A4 (Homo sapiens) (UniProt P08684). Nature of the assay: qHTS Assay for Inhibitors and Substrates of Cytochrome P450 3A4 (AID 884). Note: potency is the fitted concentration of half-maximal effect; nearly all actives have a fitted effect of over 50% in size. The settings on record: recombinant CYP3A4, Luciferin-PPXE luminescence; series mostly up to 57.1 µM. In a few lines: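 20 nM human CYP3A4 with 25 uM Luciferin-PPXE (at KM) in 200 mM KPO4, preincubated 10 min with compound; NADPH regeneration started a 60 min RT reaction. Luciferin detected by luminescence, normalized to 57 uM ketoconazole as full inhibition.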
Sequence of Cytochrome P450 3A4 (Homo sapiens) (P08684 whole entry, looked up): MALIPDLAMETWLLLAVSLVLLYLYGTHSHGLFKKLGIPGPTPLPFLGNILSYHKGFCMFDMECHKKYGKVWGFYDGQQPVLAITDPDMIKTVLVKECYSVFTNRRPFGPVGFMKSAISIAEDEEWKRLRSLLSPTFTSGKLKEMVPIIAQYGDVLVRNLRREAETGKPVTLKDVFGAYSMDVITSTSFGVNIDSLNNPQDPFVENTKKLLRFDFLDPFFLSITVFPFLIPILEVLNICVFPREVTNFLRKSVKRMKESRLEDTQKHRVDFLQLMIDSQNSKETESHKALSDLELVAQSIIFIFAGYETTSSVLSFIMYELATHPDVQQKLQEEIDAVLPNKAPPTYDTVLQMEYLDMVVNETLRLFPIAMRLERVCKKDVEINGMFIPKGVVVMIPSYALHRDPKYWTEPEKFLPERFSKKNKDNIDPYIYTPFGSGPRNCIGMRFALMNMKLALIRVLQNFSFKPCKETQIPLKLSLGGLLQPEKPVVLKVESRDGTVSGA

For assay [10] the target is unchanged. Nature of the assay: qHTS Assay for Activators of Cytochrome P450 3A4 (AID 885). Note: nearly all actives have a fitted effect of over 65% in size. The settings on record: recombinant CYP3A4, Luciferin-PPXE luminescence, 60 min; series mostly up to 57.1 µM. In a few lines: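 Quantitative HTS format: compounds preincubated with 20nM human CYP3A4 and Luciferin-PPXE substrate at KM, reaction started by NADPH regeneration, stopped after 60 min, luciferase luminescence read 20 min later.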

Assay [11] deals with Cytochrome P450 2D6 (Homo sapiens) (UniProt P10635). Nature of the assay: qHTS Assay for Inhibitors and Substrates of Cytochrome P450 2D6 (AID 891). Note: potency is the fitted concentration of half-maximal effect; nearly all actives have a fitted effect of over 60% in size. The settings on record: recombinant CYP2D6, luciferin-ME EGE luminescence; series mostly up to 57.1 µM. In short, it runs like this: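 Human CYP2D6 (5 nM) with 30 uM Luciferin-ME EGE (at Km) in 100 mM KPO4, compound preincubated 10 min, then NADPH regeneration system for 60 min at room temperature. Luciferin read by luminescence; normalized to 1.43 uM quinidine.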

The target of assay [12] is Cytochrome P450 2C19 (Homo sapiens) (UniProt P33261). Nature of the assay: qHTS Assay for Inhibitors and Substrates of Cytochrome P450 2C19 (AID 899). Note: potency is the fitted concentration of half-maximal effect; nearly all actives have a fitted effect of over 60% in size. The settings on record: recombinant CYP2C19, luciferin-H EGE luminescence; series mostly up to 57.1 µM. In short, it runs like this: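 Luminescence readout of luciferin formed from 10uM Luciferin-H EGE (KM level) by 5 nM CYP2C19 in 50mM KPO4. 60 min NADPH-driven reaction at 37C after 10 min compound preincubation; data scaled to 57uM ketoconazole inhibition.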
Sequence of Cytochrome P450 2C19 (Homo sapiens) (P33261 whole entry, looked up): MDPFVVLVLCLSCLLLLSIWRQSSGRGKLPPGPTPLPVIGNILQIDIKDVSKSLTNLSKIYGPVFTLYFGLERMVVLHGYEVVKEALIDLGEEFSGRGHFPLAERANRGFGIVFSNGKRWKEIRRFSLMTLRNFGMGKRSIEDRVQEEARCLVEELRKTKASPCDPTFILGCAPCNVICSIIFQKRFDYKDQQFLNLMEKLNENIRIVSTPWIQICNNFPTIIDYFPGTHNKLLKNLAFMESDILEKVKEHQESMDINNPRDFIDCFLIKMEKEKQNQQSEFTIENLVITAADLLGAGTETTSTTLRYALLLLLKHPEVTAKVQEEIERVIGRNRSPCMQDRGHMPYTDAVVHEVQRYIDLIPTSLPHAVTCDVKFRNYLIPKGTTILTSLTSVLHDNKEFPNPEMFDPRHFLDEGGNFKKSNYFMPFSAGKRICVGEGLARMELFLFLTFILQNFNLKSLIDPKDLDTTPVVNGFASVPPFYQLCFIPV

Assay [13] has as its target Dual specificity protein kinase CLK4 (Homo sapiens) (UniProt Q9HAZ1). Nature of the assay: qHTS Assay for Inhibitors of CDC-like Kinase 4 (Kinase-Glo Assay) (AID 1770). Note: nearly all actives have a fitted effect of over 65% in size. Note: potency is the fitted concentration of half-maximal effect. The settings on record: recombinant Clk4, Kinase-Glo ATP depletion luminescence; series mostly up to 66.7 µM. In short, it runs like this:
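Readout: Kinase-Glo luminescence from ATP left after a 4.5 h room-temperature reaction of 25 nM Clk4 with 100 uM RS peptide and 1 uM ATP (final). Buffer: 25 mM Tris pH 7.5, 10 mM MgCl2.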

The target is the same in assay [14]. Nature of the assay: qHTS Assay for Inhibitors of CDC-like Kinase 4 (ADP-Glo Assay) (AID 1771). Note: nearly all actives have a fitted effect of over 70% in size. Note: potency is the fitted concentration of half-maximal effect. The settings on record: recombinant CLK4, ADP-Glo luminescence; series mostly up to 80 µM. In short, it runs like this: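 Luminescence from ADP-Glo reports ADP produced by 25 nM Clk4 acting on 100 uM RS repeat peptide with 1 uM ATP over 1 hr at room temperature; residual ATP is depleted before ADP is converted to ATP for detection.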

Assay [15] has as its target Ubiquitin carboxyl-terminal hydrolase 1 (Homo sapiens) (UniProt O94782). Description: Inhibitors of USP1/UAF1: Pilot qHTS (AID 504865). Note: nearly all actives have a fitted effect of over 35% in size. Note: potency is the fitted concentration of half-maximal effect. The settings on record: purified USP1/UAF1, Ub-rhodamine cleavage fluorescence; series mostly up to 54.9 µM. In a few lines:
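1nM USP1/UAF1 + cpd, 15 min RT; start w/ Ub-Rho 150nM final; kinetic FL 480/540 nm, 6 reads q60 s. Buffer 50mM HEPES pH 7.8, 0.5mM EDTA, 1mM TCEP, 0.01% Tween-20, 0.1 mg/ml BSA.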

Assay [16] is described as follows: Primary qHTS for small molecule stabilizers of the endoplasmic reticulum resident proteome: Secreted ER Calcium Modulated Protein (SERCaMP) assay (AID 1508630). Note: % is set by controls: 0 for no effect and ±100 for the full control effect. The settings on record: SH-SY5Y GLuc-SERCaMP (Gaussia luciferase released on ER calcium loss) secretion, thapsigargin, luminescence; series mostly up to 38.4 µM. In short, it runs like this: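 GLuc-SERCaMP-expressing SH-SY5Y cells, pretreated 16 h with compound, are challenged with thapsigargin to empty ER calcium stores; after 4 h, coelenterazine is added directly to the medium and luminescence is imaged.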

In assay [17] the target is 3',5'-cyclic-AMP phosphodiesterase 4B (Homo sapiens) (UniProt Q07343). Nature of the assay: qHTS Assay for Inhibitors of PDE-IV (AID 607; active = well fitted activation curve with a large enough effect in the main read-out, with a control signal flat, not every such curve was filed as active; note: % of control where 0% means no effect). The settings on record: HEK293 ACTOne CNG channel cells, membrane potential fluorescence; series mostly up to 22.9 µM. In short, it runs like this: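 Live HEK293 cells with a modified cyclic nucleotide-gated (CNG) channel report intracellular cAMP via membrane-potential dye fluorescence (ex 535/em 590 nm). Endogenous PDE-IV was targeted. Compounds were tested at up to 22.9 uM final; RO 20-1724 100 uM served as control.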
Sequence of 3',5'-cyclic-AMP phosphodiesterase 4B (Homo sapiens) (Q07343 whole entry, looked up): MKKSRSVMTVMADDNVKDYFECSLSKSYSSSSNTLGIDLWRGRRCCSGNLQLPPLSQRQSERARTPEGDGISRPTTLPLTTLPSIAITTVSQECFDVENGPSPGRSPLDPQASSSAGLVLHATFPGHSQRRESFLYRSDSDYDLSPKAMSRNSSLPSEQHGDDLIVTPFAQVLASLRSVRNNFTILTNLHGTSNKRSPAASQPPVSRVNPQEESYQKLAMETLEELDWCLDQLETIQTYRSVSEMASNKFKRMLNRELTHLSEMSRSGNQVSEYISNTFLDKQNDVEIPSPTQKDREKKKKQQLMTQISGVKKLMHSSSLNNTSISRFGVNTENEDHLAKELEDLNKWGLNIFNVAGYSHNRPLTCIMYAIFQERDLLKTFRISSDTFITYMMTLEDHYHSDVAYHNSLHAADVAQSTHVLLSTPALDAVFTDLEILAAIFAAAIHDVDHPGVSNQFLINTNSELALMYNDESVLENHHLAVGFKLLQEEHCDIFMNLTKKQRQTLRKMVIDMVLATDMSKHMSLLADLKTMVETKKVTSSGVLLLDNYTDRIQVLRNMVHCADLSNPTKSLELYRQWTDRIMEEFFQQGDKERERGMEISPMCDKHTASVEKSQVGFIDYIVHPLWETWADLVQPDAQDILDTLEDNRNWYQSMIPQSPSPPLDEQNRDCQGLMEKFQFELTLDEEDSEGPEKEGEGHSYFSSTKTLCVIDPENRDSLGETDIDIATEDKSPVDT

Assay [18] is described as follows: qHTS Assay for Identification of Small Molecule Agonists for Hypoxia Response Element Signaling Pathway (AID 914; active = well fitted activation curve with a large enough effect in the signal ratio, with a control signal flat, not every such curve was filed as active; the % refers to the signal ratio; note: % of control where 0% means no effect). The settings on record: ME-180 (cervical carcinoma) HRE-bla reporter, beta-lactamase ratio, CoCl2, 17 h; activation: stronger effect = higher value. In short, it runs like this: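 Positive modulation of EC50 CoCl2-induced hypoxia response element signaling is measured in ME-180 cells with a beta-lactamase reporter. Compounds are titrated, incubation runs 17 hours, and %Activity derives from the blue/green ratio.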

The structures appear in SMILES notation. A number with no mark means an inactive call. Results filed as inconclusive are left out. Active and inactive are the calls of the source. Unless noted, calls come from the whole dose curve; as a rule, active = well fitted curve in the direction sought with a large enough effect; inconclusive = small, poorly fitted or top-dose-only effect, or another doubt; inactive = no such curve, though single readings can be large; an effect the other way counts as inactive or inconclusive.

Sequence of Ubiquitin carboxyl-terminal hydrolase 1 (Homo sapiens) (O94782 whole entry, looked up): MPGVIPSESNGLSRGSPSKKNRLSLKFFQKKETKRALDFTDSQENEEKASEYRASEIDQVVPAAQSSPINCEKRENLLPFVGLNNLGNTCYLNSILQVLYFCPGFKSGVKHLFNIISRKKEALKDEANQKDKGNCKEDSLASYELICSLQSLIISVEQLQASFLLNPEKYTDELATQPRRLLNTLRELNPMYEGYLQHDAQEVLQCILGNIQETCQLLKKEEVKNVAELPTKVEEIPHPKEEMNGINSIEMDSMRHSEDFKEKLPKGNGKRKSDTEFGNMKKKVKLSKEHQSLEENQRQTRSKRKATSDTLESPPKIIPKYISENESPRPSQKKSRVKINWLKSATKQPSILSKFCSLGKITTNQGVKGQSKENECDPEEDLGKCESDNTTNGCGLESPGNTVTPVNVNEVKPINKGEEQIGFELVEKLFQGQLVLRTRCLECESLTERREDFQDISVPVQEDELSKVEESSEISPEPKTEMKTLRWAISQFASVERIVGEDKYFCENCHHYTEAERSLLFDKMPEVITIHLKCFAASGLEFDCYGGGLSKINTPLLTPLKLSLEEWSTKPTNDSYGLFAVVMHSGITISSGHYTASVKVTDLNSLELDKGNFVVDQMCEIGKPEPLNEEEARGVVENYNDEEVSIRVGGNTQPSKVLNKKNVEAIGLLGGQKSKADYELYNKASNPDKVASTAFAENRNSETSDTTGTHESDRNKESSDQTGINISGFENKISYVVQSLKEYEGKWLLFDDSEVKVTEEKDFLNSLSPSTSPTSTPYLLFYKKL
Sequence of Dual specificity protein kinase CLK4 (Homo sapiens) (Q9HAZ1 whole entry, looked up): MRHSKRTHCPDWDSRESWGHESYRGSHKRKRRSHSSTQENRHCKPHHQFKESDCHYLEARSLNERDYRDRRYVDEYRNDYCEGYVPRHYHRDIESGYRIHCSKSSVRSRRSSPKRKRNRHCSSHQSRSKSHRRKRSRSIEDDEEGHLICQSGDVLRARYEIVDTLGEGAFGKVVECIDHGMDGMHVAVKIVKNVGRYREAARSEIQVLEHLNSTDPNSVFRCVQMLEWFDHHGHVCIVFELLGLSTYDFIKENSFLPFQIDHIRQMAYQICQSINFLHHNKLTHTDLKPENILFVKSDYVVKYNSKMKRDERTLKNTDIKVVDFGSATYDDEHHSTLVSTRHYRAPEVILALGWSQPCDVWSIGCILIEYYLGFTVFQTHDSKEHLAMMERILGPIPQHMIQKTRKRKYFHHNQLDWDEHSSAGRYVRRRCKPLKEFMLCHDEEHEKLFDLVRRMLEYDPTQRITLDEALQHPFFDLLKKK
Sequence of Cytochrome P450 1A2 (Homo sapiens) (P05177 whole entry, looked up): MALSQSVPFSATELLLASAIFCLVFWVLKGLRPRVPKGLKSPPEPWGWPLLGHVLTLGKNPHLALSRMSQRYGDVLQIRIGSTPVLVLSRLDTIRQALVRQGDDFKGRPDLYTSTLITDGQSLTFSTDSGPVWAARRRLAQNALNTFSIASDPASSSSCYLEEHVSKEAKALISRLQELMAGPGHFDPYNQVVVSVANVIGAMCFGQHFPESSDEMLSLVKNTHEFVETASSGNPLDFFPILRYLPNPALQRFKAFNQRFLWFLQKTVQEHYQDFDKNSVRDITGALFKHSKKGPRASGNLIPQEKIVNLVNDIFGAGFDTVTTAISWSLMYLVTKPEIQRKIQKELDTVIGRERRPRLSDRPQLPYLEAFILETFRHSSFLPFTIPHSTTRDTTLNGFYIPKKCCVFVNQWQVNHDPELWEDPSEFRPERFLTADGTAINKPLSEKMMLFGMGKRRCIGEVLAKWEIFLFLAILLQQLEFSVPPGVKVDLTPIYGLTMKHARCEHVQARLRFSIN
Sequence of Lysosomal acid glucosylceramidase (Homo sapiens) (P04062 whole entry, looked up): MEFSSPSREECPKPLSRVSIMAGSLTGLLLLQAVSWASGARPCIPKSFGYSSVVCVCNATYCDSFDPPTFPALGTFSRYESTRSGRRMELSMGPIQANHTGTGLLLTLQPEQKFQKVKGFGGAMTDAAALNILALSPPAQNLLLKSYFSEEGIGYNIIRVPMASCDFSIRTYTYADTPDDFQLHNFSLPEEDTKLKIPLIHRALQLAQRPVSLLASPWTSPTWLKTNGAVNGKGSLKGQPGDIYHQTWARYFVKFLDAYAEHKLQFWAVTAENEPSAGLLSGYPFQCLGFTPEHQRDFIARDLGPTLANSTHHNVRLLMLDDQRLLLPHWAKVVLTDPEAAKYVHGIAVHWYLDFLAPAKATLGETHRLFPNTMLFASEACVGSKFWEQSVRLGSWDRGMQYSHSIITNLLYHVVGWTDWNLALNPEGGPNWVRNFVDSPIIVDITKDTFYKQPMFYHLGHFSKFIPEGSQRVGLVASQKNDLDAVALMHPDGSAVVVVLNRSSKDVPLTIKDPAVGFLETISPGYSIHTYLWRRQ

With `COc1ccc(CNc2ncncc2-c2cccc(C#N)c2)c(OC)c1`, the Potency in assay [1] is more than 11.4 µM; in assay [3], 7.94 µM (active); in [6], more than 46 µM; in [7], more than 46 µM; in [9], 0.316 µM (active); in [11] it was 5.01 µM (active). Also, the results for the Potency in [12], in assay [13] and in assay [14] were 5.01 µM (active), 28.2 µM (active) and 35.5 µM (active), respectively. Further, the values for the activity change, negative = inhibition in assay [2] and in assay [4] were -5.26% and 13.9%, respectively. Also, the activity, negative = inhibition in assay [5] was 8.97%. Besides, the Potency entry in [8], in assay [10] and in assay [15] was “inactive” throughout. Moreover, the outcome in assay [16] was inactive.

As for `COc1cccc(-c2cncnc2NCc2cccc(C)c2)c1`, the Potency is more than 11.4 µM in assay [1]; 2 µM (active) in assay [3]; more than 46 µM in assay [6]; more than 46 µM in assay [7]; 0.398 µM (active) in [9]; 0.794 µM (active) in [12]. For the same molecule, the Potency is 31.6 µM (active) in [13] and 25.1 µM (active) in assay [14]. Also, the activity change, negative = inhibition in assay [2] was -11.8%; in assay [4] it was -0.339%. The activity, negative = inhibition in assay [5] is -10.4%. The Potency entry in [8], in [10] and in [15] was “inactive” in each case. Moreover, the result in assay [16] was inactive.

On to `c1csc(CNc2ncncc2-c2ccoc2)c1`, for which the Potency was more than 11.4 µM in assay [1]; 2 µM (active) in [3]; more than 46 µM in assay [6]; more than 46 µM in assay [7]; 2 µM (active) in [9]. Moreover, the results for the activity change, negative = inhibition in assay [2] and in [4] were -12.1% and 3.52%, respectively. Moreover, the activity, negative = inhibition in [5] was -10.5%. The Potency result in [8], in [17], in assay [10], in assay [13], in assay [14] and in assay [15] was “inactive” each time. For the same molecule, the activation in assay [18] is 2.26%. Besides, the result in assay [16] was inactive.

Take `Cc1ccccc1-c1cncnc1NCc1cccnc1`: the Potency was more than 11.4 µM in assay [1]; 15.8 µM (active) in assay [3]; more than 46 µM in assay [6]; more than 46 µM in assay [7]; 0.631 µM (active) in assay [9]; 0.398 µM (active) in assay [12]. In addition, the activity change, negative = inhibition in assay [2] is -2.76%; in assay [4], -14.1%. For the same molecule, the activity, negative = inhibition in assay [5] is 4.91%. Further, the Potency result in assay [8], in assay [17], in assay [10], in assay [13], in [14] and in assay [15] was “inactive” throughout. Also, the outcome in assay [16] was inactive.

Regarding `COc1cccc(-c2nc(NCc3cccs3)c3ccccc3n2)c1`, the Potency in assay [1] is more than 11.4 µM; in [3], 0.316 µM (active); in [6], more than 46 µM; in assay [7], more than 46 µM; in [9] it was 3.16 µM (active); in assay [12] it was 3.16 µM (active). In addition, the results for the Potency in [13], in assay [14] and in [15] were 17.8 µM (active), 15.8 µM (active) and 20 µM (active), respectively. Besides, the activity change, negative = inhibition in assay [2] is 9.31%; in assay [4], -22.6%. Besides, in assay [5], the activity, negative = inhibition is -12.6%. Besides, the Potency entry in assay [8] and in [10] was “inactive” in each case. Also, in assay [16], the outcome was inactive.

For the molecule `CS(=O)(=O)Nc1cccc(-c2nc(NCc3ccccc3)c3ccccc3n2)c1`, the Potency was more than 11.4 µM in assay [1]; 2.51 µM (active) in assay [3]; more than 46 µM in assay [6]; more than 46 µM in assay [7]; 3.16 µM (active) in [9]; 31.6 µM (active) in assay [13]. Besides, the Potency in [14] is 28.2 µM (active). Further, the activity change, negative = inhibition in [2] is -10.8%; in [4], 7.92%. For the same molecule, the activity, negative = inhibition in assay [5] was -10.7%. The Potency entry in assay [8], in assay [10] and in [15] was “inactive” throughout. Also, the outcome in [16] was inactive.
